High-throughput results: PubChem, Buhrlage Lab, Dana-Farber Cancer Institute and Novartis Institutes for BioMedical Research (Cambridge, Mass)
An excerpt weighted towards active compounds, which were near 5% of everything screened.
UCHL1 inh: inhibitors of human UCHL1 deubiquitinase. Ubiquitin carboxyl-terminal hydrolase isozyme L1 (Homo sapiens), P09936. purified UCHL1, Ub-rhodamine cleavage fluorescence. 47,000 tested, 0.2% active. inhibition, % at 20 µM
USP8 inh: inhibitors of human USP8 deubiquitinase; inhibition, % at 20 µM; purified USP8, Ub-rhodamine cleavage fluorescence, 30 min; 47,000 tested, 4.2% active; Ubiquitin carboxyl-terminal hydrolase 8 (Homo sapiens), P40818
USP10 inh: inhibitors of human USP10 deubiquitinase; Ubiquitin carboxyl-terminal hydrolase 10 (Homo sapiens), Q14694; purified USP10, Ub-rhodamine fluorescence, 60 min; inhibition, % at 20 µM; 47,000 tested, 1.1% active; AID 1645856, 2021
USP7 block: inhibitors of human USP7 deubiquitinase; Ubiquitin carboxyl-terminal hydrolase 7 (Homo sapiens), Q93009; purified USP7, Ub-rhodamine cleavage fluorescence; inhibition, % at 20 µM; 47,000 tested, 0.3% active; AID 1645854, 2021
Target sequence (Q93009 whole entry, looked up): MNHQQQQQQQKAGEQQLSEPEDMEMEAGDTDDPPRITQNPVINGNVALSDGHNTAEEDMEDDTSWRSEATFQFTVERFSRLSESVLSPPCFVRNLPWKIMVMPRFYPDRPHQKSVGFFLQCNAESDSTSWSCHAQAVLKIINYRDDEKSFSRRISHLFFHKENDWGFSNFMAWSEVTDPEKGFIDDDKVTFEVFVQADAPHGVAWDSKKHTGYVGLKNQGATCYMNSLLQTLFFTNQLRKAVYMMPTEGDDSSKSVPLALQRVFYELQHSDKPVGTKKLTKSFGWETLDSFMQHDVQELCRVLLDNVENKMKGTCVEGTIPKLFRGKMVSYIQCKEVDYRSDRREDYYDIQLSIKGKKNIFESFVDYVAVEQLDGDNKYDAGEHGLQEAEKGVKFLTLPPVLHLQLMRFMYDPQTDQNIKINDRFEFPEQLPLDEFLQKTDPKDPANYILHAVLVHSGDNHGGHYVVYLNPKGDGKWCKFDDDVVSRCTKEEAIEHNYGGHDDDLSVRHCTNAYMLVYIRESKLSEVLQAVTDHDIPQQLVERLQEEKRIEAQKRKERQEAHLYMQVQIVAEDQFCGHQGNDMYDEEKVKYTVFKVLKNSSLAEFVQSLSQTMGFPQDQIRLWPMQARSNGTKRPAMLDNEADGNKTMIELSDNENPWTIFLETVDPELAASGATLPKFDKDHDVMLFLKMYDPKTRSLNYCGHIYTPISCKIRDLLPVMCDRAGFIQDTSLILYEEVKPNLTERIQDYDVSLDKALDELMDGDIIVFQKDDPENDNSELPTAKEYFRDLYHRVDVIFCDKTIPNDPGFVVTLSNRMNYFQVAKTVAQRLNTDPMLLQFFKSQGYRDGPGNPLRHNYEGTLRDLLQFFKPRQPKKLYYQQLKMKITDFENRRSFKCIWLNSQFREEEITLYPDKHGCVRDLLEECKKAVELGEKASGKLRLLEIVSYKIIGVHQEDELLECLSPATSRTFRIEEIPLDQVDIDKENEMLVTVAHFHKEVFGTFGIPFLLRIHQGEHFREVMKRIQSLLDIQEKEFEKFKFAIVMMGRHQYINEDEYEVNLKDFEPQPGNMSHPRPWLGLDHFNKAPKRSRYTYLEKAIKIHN
* hit, by the source's call. Cut-off read from the data, not from the text of the source: active = inhibition above about 30%; inactive = the rest.

SMILES	UCHL1 inh	USP8 inh	USP10 inh	USP7 block
CCOc1ccc(NC(=O)CN2CCN(Cc3cccc(C)c3)S2(=O)=O)cc1	2.9	16.4	-1.9	3.1
Cc1ccc(CNC(=O)Cn2c(=O)c3sccc3n(CC(=O)Nc3ccc(Br)cc3)c2=O)cc1	1.4	23.1	2.8	7.6
O=C(CC1CC1)N1CCC(N2CC(=O)N(Cc3ccccc3Cl)C2)CC1	-5.0	-15.3	0.9	-0.3
Cc1cccc(O)c1C(=O)OC(C)c1cccc2nc3c(C(=O)O)cc4c(c3nc12)C(C)c1cccc2c1N4c1cccc(C(=O)O)c1N2 (centres undefined)	95.2*	95.2*	98.7*	99.5*
O=C(COC(=O)c1cc2c(s1)CCC2)c1ccc2[nH]c(=O)[nH]c2c1	7.5	70.5*	4.3	-21.7
COc1cccc(-c2nc(C(N)=O)c3[nH]c(=O)n(-c4ccc5c(c4)OCO5)c3n2)c1O	4.1	31.4*	0.2	4.4
O=C(Cn1c(=O)n(Cc2ccc3c(c2)OCO3)c(=O)c2ncccc21)NCc1ccco1	-2.3	12.8	-3.4	-2.4
COc1ccc(NC(=O)N2CCN(C3=CC4=NC(C)CN4C=N3)CC2)c(C)c1 (centres undefined)	-3.6	-195.8	1.9	-0.3
O=C(c1ccc(F)cc1)[C@@H]1[C@H](C(=O)Nc2ccc(Cl)cc2)N2c3ccccc3C=CC2[C@@]12C(=O)Nc1ccccc12 (some centres undefined)	-58.8	-188.5	-2.0	-71.3
Cc1cccc(CNC(=O)c2nc(-c3cn(-c4ccccc4)nc3C)no2)c1	4.6	10.5	4.4	-4.1
CC(=O)c1ccc(S(=O)(=O)N2CCC3(CC2)NC(=O)c2ccccc2N3)cc1	0.0	32.5*	21.4	8.4
Cc1sc(NC(=O)c2ccc(S(=O)(=O)N(C)Cc3ccccc3)cc2)c(C(N)=O)c1C	-2.3	31.3*	29.4	4.6
CN(C)C(=O)N1CCN(C(=O)NCc2ccccc2)CC2(CNC(=O)C2)C1 (centres undefined)	-0.7	16.9	0.0	5.1
CCOC(=O)c1cnc(Nc2ccccc2OCC)c2ccccc12	-6.7	60.3*	-4.5	-8.0
Cc1cc(C)nc(-n2ncc(C#N)c2NC(=O)c2ccc(Br)cc2)n1	-14.7	44.5*	-2.0	-11.8
O=C(CSc1ccc(-c2cccc([N+](=O)[O-])c2)nn1)Nc1cccc(F)c1	6.9	70.0*	46.2*	27.6
CC(C)CC1Nc2ccc(C(=O)NCCCN3CCCC3)cc2NC1=O (centres undefined)	5.9	84.5*	1.7	-11.1
N=C1C(c2nc3ccccc3s2)=C(O)CN1Cc1ccc(F)cc1	-2.6	33.3*	8.8	3.3
COCCn1c(SCC(=O)Nc2ccc(NC(=O)c3ccco3)c(OC)c2)nc2ccccc2c1=O	3.6	19.9	-2.6	1.6
O=C(O)C1=CC(/C=C/c2ccccc2)n2ncc(C(=O)Nc3ccc(F)cc3)c2N1 (centres undefined)	-156.5	41.5*	-6.9	-141.9
O=C(COc1ccc(F)cc1)Nc1cc(F)c2nc(N3CCOCC3)ccc2c1	-14.5	41.2*	-11.4	-16.9
O=C(CCCCn1c(=O)[nH]c2ccccc2c1=O)Nc1cccc(Cl)c1	0.5	81.4*	19.8	30.4*
COc1ccc(N(CC(=O)N2CCN(Cc3ccccc3)CC2)S(=O)(=O)c2c(C)nn(C)c2C)cc1	-0.4	-145.4	-5.0	-4.4
CCn1nccc1C1CCCN1S(=O)(=O)c1ccc(F)cc1 (centres undefined)	0.0	-0.1	0.2	3.8
Cc1ccc(NC(=O)Nc2ccc(C)n(CC(=O)Nc3cccc(C)c3)c2=O)cc1	-0.9	93.8*	52.9*	30.5*
SMILES	UCHL1 inh	USP8 inh	USP10 inh	USP7 block
CC(C)=CCC/C(C)=C/COc1ccc(/C=C2\C(=O)N(O)[C@@H](C)C(=O)N2O)cc1	0.9	4.3	38.2*	-17.5
O=C(CSc1ccc(-c2ccccc2)nn1)Nc1ccc(F)c([N+](=O)[O-])c1	0.4	5.3	29.0	18.8
O=C(Cc1ccc(F)cc1)N1CCC2(CC1)NCCc1[nH]cnc12	-1.2	38.5*	-1.9	2.7
O=C1CCOC[C@]2(CN(C(=O)c3ccccn3)C[C@H]2c2ccccc2)N1	0.3	22.6	-0.8	5.3
O=c1[nH]/c(=C\c2ccccc2)c(=O)[nH]/c1=C\c1ccccc1	2.0	0.3	2.3	4.5
Cc1ccc(C(=O)N2CCc3cc(-c4csc(NC(=O)Cn5nnc6ccccc65)n4)ccc32)cc1	1.2	57.5*	14.2	8.2
CCN(C=C1NC(=O)c2ccccc2N1)CC(=O)Nc1ccc(Cl)c(C(F)(F)F)c1	5.6	30.3*	-2.6	-10.6
Cc1ccc(-c2cc(=O)n(CC(=O)Nc3ccc(C(C)C)cc3)cn2)cc1	-4.7	33.8*	42.5*	17.8
COc1ccc(C(=O)Nc2nc3n(n2)C(c2ccccc2)CC(=O)N3)cc1 (centres undefined)	3.0	75.9*	17.5	7.9
O=S(=O)(c1ccccc1)c1cnc2ccc(F)cc2c1N1CCCC1	2.2	-2.1	0.1	3.5
CCCn1cc(C(=O)N2CCC3(CC2)CC2(CO3)Nc3ccccc3-n3cccc32)c(C)n1 (centres undefined)	7.2	93.9*	-3.0	-3.7
COc1cccc2cc(C(=O)NCc3cnn4ccccc34)oc12	-1.3	-18.3	-1.2	0.5
CN1C(=O)C(C)(C)COc2ccc(NS(=O)(=O)c3cc(F)ccc3F)cc21	-0.2	44.0*	4.0	-1.5
COc1ccc(CNC(=O)Nc2cccc3ccccc23)cc1	27.0	97.3*	28.4	-26.2
CCN(CC)S(=O)(=O)c1ccc2oc(N3CCOCC3)nc2c1	-2.0	68.0*	1.1	0.1
Cc1ccc(-n2nnc(-c3noc(-c4ccccn4)n3)c2C)cc1	-2.6	-8.5	-0.7	-7.9
CCOc1ccc(CNC(=O)c2ccc3c(c2)N(CC)C(=O)c2ccccc2S3)cc1OC	3.2	6.8	0.0	4.5
Cc1c(C(=O)NCC(F)(F)F)nnn1-c1cccc2c1CCN(C1CCOCC1)C2	-11.4	-7.3	-7.1	-13.5
COc1ccccc1NC(=O)c1cc(Br)cc(Cc2ccccc2)c1O	5.0	48.6*	16.6	-31.4
CC(OC(=O)c1cccc2ccccc12)C(=O)Nc1ccc(Cl)cn1 (centres undefined)	3.4	-16.5	4.9	6.2
O=S1(=O)CCN(Cc2c(F)cccc2F)c2c(F)nc(N3CCOCC3)c(F)c21	9.4	92.7*	5.7	-5.0
O=C(CCn1c(=O)c2sccc2n(CC(=O)OCc2ccccc2)c1=O)NCc1ccc2c(c1)OCO2	4.7	61.4*	35.7*	15.6
CCOc1ccc(NC(=O)Cn2c(=O)n(CCC(=O)NCc3ccccc3OC)c(=O)c3ccccc32)cc1	1.1	32.4*	33.6*	11.9
COc1cccc(-c2ccnc3[nH]c(=O)[nH]c(=O)c23)c1	2.4	0.5	-0.1	-0.2
NC(=O)c1nc(C2CCCCC2)nc2c1[nH]c(=O)n2-c1ccccc1F	3.7	19.1	2.7	1.1
